PubChem BioAssay (NCATS)
Results filed as inconclusive are left out. Some compounds were tested as several samples or in several runs, with calls that do not always agree. Activity calls are given as the source filed them. Calls come from the whole dose curve; as a rule, active = well fitted inhibition curve with a large enough effect; inconclusive = small, poorly fitted or top-dose-only effect, or effect the other way; inactive = flat fitted curve, though single readings scatter.

experiment: qHTS for Inhibitors of Plasmodium falciparum (GB4) proliferation (AID 504315); note: nearly all actives have a fitted effect of over 50% in size;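 for activity change, negative = inhibition: 0% = DMSO vehicle and -100% = 0.29 µM artemisinin control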; details: P. falciparum GB4 in erythrocytes, SYBR Green DNA, 72 h; series mostly up to 6.7 µM; activity change, negative = inhibition: at the top concentration
Source text: Plasmodium falciparum is a virulent malarial parasite that kills 1-2 million people worldwide each year. Malaria not only inflicts tremendous suffering and morbidity on the human population, but has dramatically influenced the course of civilization with profound sociological and economic implications (Shah, S. 2010). Transmitted by mosquitoes, the sporozoite form of the parasite enters the blood stream to infect hepatocytes, where they become merozoites that infect red blood cells (erythrocytes). Within erythrocytes, merozoites begin a […] cycle of growth and division, after which the parasite is released to infect new red blood cells. Gametocytes, which form within erythrocytes as well, circulate in the bloodstream and are ingested by the mosquito, thereby completing the life cycle (see CDC website). To profile malarial lines for differential chemical responses and to identify inhibitors of malarial growth, an assay that measures P. falciparum growth and replication within erythrocytes was employed. This assay uses a DNA binding fluorescent dye (SYBR Green) to detect parasite DNA following cell lysis. Because mature erythrocytes lack DNA, only Plasmodium-derived DNA is detected. The P. falciparum line cp250, derived from a malarial isolate from Cambodia, (Mu, J., et al. 2010) was added to the panel of lines, Dd2, HB3, 7G8 and GB4 in this study. Laboratory of Assay Development and Screening Technology [ADST] and NIH Chemical Genomics Center [NCGC] Boston University, Chemistry Department, Center for Chemical Methodology and Library Development [CMLD-BU] NIH National Institute of Allergy and Infectious Diseases [NIAID]
ADST Assay Protocol Summary: The 1536-well SYBR Green viability assay was based on the method of Bennett et al (2004) and described previously in 1536-well format (Yuan J., et al. 2009). For screening 3 ul culture medium was dispensed into 1536 well black clear bottom plates (Aurora Biotechnologies) using a Multidrop Combi (Thermo Fisher Scientific Inc.), 23 nL compounds in DMSO were added by a pin transfer (Cleveland, P.H. and Koutz, P.J, 2005) using a pin tool-based delivery system (Kalypsys), and 5 ul of erythrocytes infected with P. falciparum one of five lines (cp250, Dd2, HB3, 7G8 or GB4, 0.3% parasitemia, 2.5% hematocrit final concentration) were added. The plates were incubated at 37C in a humidified incubator in 5% CO2 for 72 h, and 2 ul lysis buffer (20 mM Tris HCl, 10 mM EDTA, 0.16% saponin, 1.6% triton X, 10X SYBR Green I (supplied as 10,000X final concentration by Invitrogen) was added to each well. The plates were mixed for 25 sec with gentle shaking and incubated overnight at room temperature in the dark. The following morning, fluorescence intensity at 485(14) nm excitation and 535(25) nm emission wavelengths was measured on an EnVision (Perkin Elmer) plate reader. Plate reads were normalized relative to the control inhibitor (0.29 uM artemisinin) and vehicle (DMSO) wells present on each plate and then corrected by an algorithm using vehicle-only control plates at the beginning and end of the compound plate stack. References Shah, S. (2010). The Fever: how malaria has ruled humankind for 500,000 years. New York, Sarah Crichton Books. CDC web site, http://www.cdc.gov/malaria/about/biology/index.html Mu, J., Myers, R.A., Jiang, H., Liu, S., Ricklefs, S., Waisberg, M., Chotivanich, K., Wilairatana, P., Krudsood, S., White, N.J., et Plasmodium falciparum genome-wide scans for positive selection, recombination hot spots and resistance to antimalarial drugs Nature Genetics 2010, 42, pp 268-271 Bennett TN, Paguio, M., Gligorijevic, B., Seudieu, C., Kosar, A. D., Davidson, E., and Roepe, P. D. Novel, rapid, and inexpensive cell-based quantification of antimalarial drug efficacy Antimicrobial Agents Chemother. 2004, 48(5): pp 1807-10 Yuan J, Johnson RL, Huang RL, Wichterman J, Jiang HY, Hayton K, Fidock DA, Wellems TE, Inglese J, Austin CP, Su XZ. […]
Potency is the fitted concentration of half-maximal effect.

Row | Compound | activity change, negative = inhibition | Potency
1 | CCOC(=O)CN1C(=O)NC(c2cccc(F)c2)C(C(=O)OC)=C1C (stereo not given) | 14.9% (inactive) | 
2 | O=C1[C@H]2[C@@H]3[C@@H](O)[C@H](O)CC(=NOCc4ccccc4)[C@H]3CC[C@H]2C(=O)N1C1CCCCC1 | 8% (inactive) | 
3 | CC1(OC(=O)C2CCCC2)C(=O)C=C2C=C(c3ccsc3)N(CC3CC3)C=C2C1=O (stereo not given) |  | inactive
4 | COc1ccc2c(c1)CO[C@H]([C@H](O)CO)[C@H]2C=CC#Cc1ccc(C(C)(C)C)cc1 | -1.74% (inactive) | 
5 | CC(C)CON=C1C[C@@H](O)[C@@H](O)[C@@H]2[C@H]3C(=O)N(C[C@@H]4CCCO4)C(=O)[C@@H]3CC[C@H]12 | 7.58% (inactive) | 
6 | COC(=O)N[C@H](C(C(=O)OC)=C(C)NCc1ccccc1)c1ccco1 | 14.3% (inactive) | 
7 | CCCCCC1=CC2=C(C(=O)OC)C(c3ccccc3)NC(=O)N2CC1 (stereo not given) | -8.92% (inactive) | 
8 | CCOC(=O)CCN1C(=O)[C@@H]2[C@H]3[C@H](O)[C@H](O)CC(=NNC(=O)OCc4ccccc4)[C@@H]3CC[C@H]2C1=O | -2.72% (inactive) | 
9 | C=CCOC(=O)N[C@H](C(C(=O)OC)=C(C)NCc1ccccc1)c1ccc(Br)cc1 | -7.78% (inactive) | 
10 | CC(CCN1CCCc2nc(C)c(C)cc21)=NOC[C@@H](C)[C@H](OCc1ccccc1)C(C)C | -13.1% (inactive) | 
11 | COC(=O)CCCC1=CC2=CC(=O)C(C)(OC(=O)c3cccs3)C(=O)C2=CN1c1ccc(OC)cc1 (stereo not given) |  | inactive
12 | CCOC(=O)NN=C1C[C@@H](O)[C@@H](O)[C@@H]2[C@H]3C(=O)N(c4cccc(Oc5ccccc5)c4)C(=O)[C@@H]3CC[C@@H]12 | 6.25% (inactive) | 
13 | Cc1ccc(O[C@@H]2[C@H](O)CO[C@H]2C=CC#Cc2ccc(C(C)(C)C)cc2)cc1 | 3.88% (inactive) | 
14 | COC(=O)[C@@H]1[C@@H](c2ccccc2)NC(=O)N(Cc2ccccc2)[C@@H]1C | 13.4% (inactive) | 
15 | CC(C)[C@@H](OCc1ccccc1)[C@H](C)CON=C1[C@H]2CCn3c(=O)n(-c4ccccc4)c(=O)n3[C@@H]2[C@H](O)[C@@H]2O[C@H]12 | 4.15% (inactive) | 
16 | COC(=O)C(c1ccc(OC)c(OC)c1)C1c2ccccc2C=C(C)N1C(=O)OC (stereo not given) | 3.17% (inactive) | 
17 | CCCCc1nc2c(c3c1C[C@H](C)OC3)CN(C(=O)Cc1cccs1)CC2 |  | inactive
18 | CCCCn1c(C)cc2c(c1=O)[C@H]1O[C@](c3ccsc3)(Cc3cc(OC)c(OC)cc31)O2 | 4.66% (inactive) | 
19 | COc1ccc(OC[C@H]2CN3[C@H](c4ccc(Br)cc4)[C@H](C)CC[C@H]3C(=O)O2)cc1 | 5.64% (inactive) | 
20 | CCOC(=O)CNC(=O)O[C@@H]1C(=O)c2cc(OC)ccc2O[C@H]1c1cccc(OC)c1 | 4.36% (inactive) | 

Row | Compound | activity change, negative = inhibition | Potency
21 | Cc1noc(C)c1S(=O)(=O)N1CCc2nc(-c3ccccc3)c3c(c2C1)CO[C@@H](C)C3 |  | inactive
22 | COC(=O)C(C(=O)OC)[C@@H]1O[C@@]23COC=C[C@]2(C)[C@@H]3c2ccccc21 | 0.149% (inactive) | 
23 | COc1ccc(-c2nc(-c3ccccc3)c(NC(C)(C)C)o2)cc1 |  | 1.69 µM (active) and inactive
24 | CC12C=C(C=Cc3ccccc3)C(C)(C1)C(c1ccccc1)CC2=O (stereo not given) | -10.2% (inactive) | 
25 | COC(=O)N1C2CC3(C)C=C(C)OC1(C)C3c1ccccc12 (stereo not given) |  | inactive
26 | C=CC1=C2C=C(C3CC3)N(CC(C)C)C=C2C(=O)C(C)(OC(=O)c2ccco2)C1=O (stereo not given) |  | inactive
27 | CCC(=O)OC1(C)C(=O)C=C2C=C(c3ccsc3)OC=C2C1=O (stereo not given) | 3.02% (inactive) | 
28 | CC=COC(=O)N[C@@H](c1cccc(C)c1)[C@]1(C(=O)OCC)CCCC1=O | 5.89% (inactive) | 
29 | COc1ccc2c(c1)O[C@@H](c1ccc3c(c1)OCO3)[C@H](OC(=O)NCCOc1ccccc1)C2=O | -35.1% (inactive) | 
30 | N#Cc1ccc2c(c1)C[C@]1(c3ccsc3)OC3=C(C(=O)OC4(CCCCC4)C3)[C@H]2O1 | 3.21% (inactive) | 
31 | C#CCCCON=C1C[C@@H](O)[C@H](O)[C@H]2[C@@H]3C(=O)N(Cc4ccc5c(c4)OCO5)C(=O)[C@@H]3CC[C@H]12 | 6.1% (inactive) | 
32 | C=CC1=C2C=C(C3CC3)N(c3ccc(OC)cc3)C=C2C(=O)C(C)(OC(=O)c2ccco2)C1=O (stereo not given) |  | inactive
33 | C=CCCC1(C(=O)c2ccccc2)C(=O)C(CC=C(C)C)=C(OC)C(CC=C(C)C)(CCC=C(C)C)C1=O (stereo not given) |  | 1.69 µM (active)
34 | CC(=O)O[C@@H]1C(CO[Si](C)(C)C(C)(C)C)=C(Br)C(=O)[C@@H]2O[C@]12C | -6.24% (inactive) | 
35 | C[C@@H]1C=CCCO[C@]12C(=O)N(CC1CC1)c1ccccc12 | 9.38% (inactive) | 
36 | C=CC1=C2C=C(C3CC3)N(Cc3ccccc3)C=C2C(=O)C(C)(OC(=O)c2ccco2)C1=O (stereo not given) |  | inactive
37 | COC(=O)C1=C(C(=O)OC)[C@@H]2N(C)c3ccccc3[C@@]23C[C@@H](CO)N(C(=O)c2ccc(Br)cc2)C3=N1 | 2.35% (inactive) | 
38 | COc1ccc2c(c1)O[C@H](c1ccc3c(c1)OCO3)[C@@H](OC(=O)Nc1cc(OC)c(OC)c(OC)c1)C2=O | 4.98% (inactive) | 
39 | COC[C@@H](OC(C)=O)[C@H]1OCc2ccccc2[C@H]1C=Cc1ccccc1 | 4.03% (inactive) | 
40 | C=CC(=O)N1C(=O)c2ccccc2S1(=O)=O | -3.78% (inactive) | 
